Screening data (PubChem BioAssay)
Shown are actives, neighbours in structure and some others; about 2.2% of the full set was active somewhere.
FUS yeast rescue – qHTS for Suppressors of FUS Proteinopathy: Primary screen using FUS-linked yeast assay. Potency, µM (doses to about 76.6 µM), most hits filed as activators. S. cerevisiae FUS-expressing, growth rescue, OD600, 24 h. 390,000 compounds, 0.24% hits;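 also: plate controls were DMSO vehicle for no effect and reference control for full effect; nearly all actives have a fitted effect of over 55% in size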
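FUS-expressing yeast, raffinose-pregrown, induced in 2% galactose minimal medium at OD 0.005; compounds in a dilution series, 24hr at 30C. Growth restoration read as absorbance at 600 nm. CP55940 positive control, DMSO negative.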
ERG Ets-DNA blk – qHTS for Small Molecule Inhibitors of the ERG Ets/DNA interaction; fluorescence polarization, His-ERG Ets domain / labelled DNA; Potency, µM (doses to about 76.9 µM), inactives show at the top dose FP activity, negative = inhibition, hits mostly inhibitors; 370,000 compounds, 0.028% hits; AID 624246, 2012; active = well fitted inhibition curve with a large enough effect in the polarisation, with a control signal flat; inconclusive = small, poorly fitted or top-dose-only effect, or effect the other way, or a change in a side signal; inactive = no such curve, though single readings can be large or run the other way; the % refers to the polarisation;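 also: polarization taken with two DNA probes labelled with fluorescein and Texas red; % of control where 0% means no effect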
Target sequence (P11308 whole entry, looked up, the tested form may be a part): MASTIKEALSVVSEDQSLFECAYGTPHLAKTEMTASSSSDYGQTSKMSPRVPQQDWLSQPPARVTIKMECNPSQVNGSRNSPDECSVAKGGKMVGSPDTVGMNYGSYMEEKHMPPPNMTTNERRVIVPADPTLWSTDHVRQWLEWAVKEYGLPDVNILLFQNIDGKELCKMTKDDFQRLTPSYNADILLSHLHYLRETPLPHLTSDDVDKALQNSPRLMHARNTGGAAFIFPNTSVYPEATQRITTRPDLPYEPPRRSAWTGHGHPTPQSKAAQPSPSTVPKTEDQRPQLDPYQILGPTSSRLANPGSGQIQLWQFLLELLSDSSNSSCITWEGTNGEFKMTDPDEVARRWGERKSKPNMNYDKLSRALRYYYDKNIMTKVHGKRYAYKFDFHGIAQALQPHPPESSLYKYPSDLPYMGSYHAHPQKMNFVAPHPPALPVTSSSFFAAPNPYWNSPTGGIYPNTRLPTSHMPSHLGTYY
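His-tagged ERG Ets domain (1 uM in the protein solution; 300mM KCl, 50mM Tris-HCl, 1mM EDTA, 1mM DTT, pH 7.5) received compound, then a probe mix of 5 nM fluorescein-DNA and 100nM Texas-615-DNA. Fluorescence polarization was read for both dyes.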
Mito fusion act – qHTS Assay for Small Molecule Inhibitors of Mitochondrial Division or Activators of Mitochondrial Fusion | 320,000 compounds, 0.23% hits | Potency, µM (titrated, usually from 46.1 µM), inactives show top-dose growth rescue (activation), hits mostly activators | AID 485298, 2010 | S. cerevisiae fusion-defective mutant growth rescue, CellTiterGlo 48 h; also: % of control where 0% means no effect; nearly all actives have a fitted effect of over 45% in size
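Luminescent cell viability in 1536-well qHTS format served as the measure of rescued growth in ts fusion-mutant S. cerevisiae cultured on non-fermentable YPEG for 48 hours at 37C.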
TDP-43 yeast inh – qHTS of TDP-43 Inhibitors | TDP-43 expressing yeast growth rescue, BacTiter-Glo, 24 h | Potency, µM (highest dose often 46.1 µM), for inactives: top-dose growth rescue (activation), most hits filed as activators | 410,000 compounds, 1.8% hits; also: % of control where 0% means no effect; nearly all actives have a fitted effect of over 50% in size
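Luminescence from BacTiter-Glo reports growth of TDP-43-expressing yeast after 24 hr at 30 deg C with compound. Cells were raffinose-pregrown to mid-log, then seeded in galactose medium at OD600=0.02.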
aSyn rescue – qHTS of alpha-syn Inhibitors | Potency, µM (titrated, usually from 46.1 µM), for inactives: at the top dose growth rescue (activation), most hits filed as activators | 370,000 compounds, 0.14% hits | Yeast expressing alpha-synuclein, growth rescue, BacTiter-Glo, 24 h; also: % of control where 0% means no effect; nearly all actives have a fitted effect of over 65% in size
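Screening used galactose-induced yeast with toxic alpha-synuclein levels, exposed to compound for 24 hr at 30 deg C. Cell growth, read with BacTiter-Glo luminescence, gave the measured signal.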
Abeta yeast res – qHTS for compounds that reverse cellular toxicity of Amyloid beta (A-beta) peptide in yeast: Primary Screen; yeast expressing A-beta42, growth rescue, OD600, 48 h; response scale: 0% DMSO, 100% iron-clioquinol control; Potency, µM (highest dose often 46.1 µM), most hits filed as activators; 410,000 compounds, 0.063% hits; also: nearly all actives have a fitted effect of over 55% in size
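Growth rescue measured by 600 nm absorbance after 48 h yeast culture at 30 C with compound. Values normalized between DMSO and an equimolar ferric chloride plus clioquinol control.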
An asterisk follows results filed as active; i = inactive; u = inconclusive; x = no result given; [ ] = dose if it differs, or a comment. Unless noted, calls follow the shape of the dose curve; as a rule, active = well fitted curve in the direction sought with a large enough effect; inconclusive = small, poorly fitted or top-dose-only effect, or another doubt; inactive = no such curve, though single readings can be large; an effect the other way counts as inactive or inconclusive. Potency is read from the fitted curve at half-maximal effect.

SMILES	FUS yeast rescue	ERG Ets-DNA blk	Mito fusion act	TDP-43 yeast inh	aSyn rescue	Abeta yeast res
Cc1ccc(Cc2c(-c3cccc(Cl)c3)nc3ccc(Cl)cn23)cc1	i	x	x	15.8µM*	24.0%	i
Cc1noc(C)c1COc1cccc(C(=O)Nc2ccc(C#N)cc2)c1	i	-1.4%	5.5%	14.1µM*	-2.3%	i
O=C(NCc1cccc(Cl)c1)c1oc(=O)c2ccccc2c1-c1ccccc1	i	6.0%	x	6.5%	x	i
Cc1ccc(-n2c(SCC(=O)Nc3ccc(OCc4ccccc4)cc3)nnc2-c2ccccc2)cc1	i	x	x	x	x	x
CCOC(=O)Cc1ccc(Nc2nc3cc(-c4sccc4C)sc3c(=O)n2C)cc1	i	x	x	19.8%	10.8%	i
O=C(Nc1ccccc1)/C(=C/c1ccccc1)c1ccccc1	i	-7.5%	1.4%	12.6µM*	-6.3%	i
COC(=O)c1ccc2[nH]c(C3(O)CCCCC3)c(C)c2c1	i	6.5%	x	17.8µM*	-12.0%	i
CCOc1ccccc1CNC(=O)c1ccc(N2Cc3ccccc3Oc3ncccc32)s1	i	-0.3%	x	16.3%	x	i
CCc1ccc(CNC(=O)COc2cc(=O)n(CC)c3ccccc23)cc1	i	3.8%	x	0.3%	x	i
COCCNC(=O)c1cc2sccc2n1C	i	2.1%	3.2%	15.0%	-7.8%	i
CC(=O)Nc1ccc(S(=O)(=O)NCC2CCC(C(=O)NCCN(CC(C)C)CC(C)C)CC2)cc1 (centres undefined)	i	0.8%	x	1.6%	x	i
O=[N+]([O-])c1ccc(Sc2ccncn2)c([N+](=O)[O-])c1	i	x	x	35.5µM*	2.3%	i
O=C(CSc1ccc(-c2cccnc2)nn1)N1CCCc2ccccc21	x	x	-3.6%	x	x	x
CCOC(=O)c1cc(-c2ccccc2C)n(CC2CC(c3cccc([N+](=O)[O-])c3)=NO2)n1 (centres undefined)	i	-9.2%	u	20µM*	6.8%	i
CCOC(=O)c1ccc(NS(=O)(=O)c2ccc(SC)cc2)cc1	u	-5.6%	20µM*	u	20.0%	i
CCc1ccc(S(=O)(=O)c2nnn3c2nc(NCc2cccc(OC)c2)c2cc(Cl)ccc23)cc1	i	-3.8%	x	26.3%	x	i
O=C(Nc1cccs1)Nc1ccccc1Cl	i	1.0%	3.1%	12.0%	-10.5%	i
COc1ccc(-c2csc(Nc3ccccn3)n2)cc1OC	i	18.7%	-4.0%	12.6µM*	-2.7%	i
COc1cccc(N/C=C/C(=O)c2ccc(OC)c(OC)c2)c1	i	4.0%	-10.5%	2.4%	u	i
CCOC(=O)/C(C#N)=C1/SC(CC)C(=O)N1c1ccc(Br)cc1 (centres undefined)	u	-10.1%	0.5%	-14.0%	1.1%	i
CCOc1ccccc1NC(=O)Cn1nnc2sc(-c3ccccc3)cc2c1=O	i	7.1%	x	12.1%	x	i
CC(=O)N1CCN(C(=O)c2cc3ccccc3o2)CC1	i	5.5%	0.4%	-9.5%	-3.0%	i
CC1(C)CC2CC(C)(CN2C(=O)COC(=O)c2ccc(O)cc2O)C1 (centres undefined)	i	1.2%	x	18.6%	-11.2%	10µM*
O=[N+]([O-])c1ccc(Sc2cccc[n+]2[O-])c2nonc12	i	-6.4%	-28.5%	u	0.562µM*	i
O=C(Cc1ccc2ccccc2c1)NO	x	x	x	x	-0.4%	x
SMILES	FUS yeast rescue	ERG Ets-DNA blk	Mito fusion act	TDP-43 yeast inh	aSyn rescue	Abeta yeast res
C=CCOc1c(Br)cc(CNc2ccc(NC(=O)C(C)C)c(OC)c2)cc1OCC	14.1µM*	-5.3%	2.6%	9.7%	9.7%	i
O=C(N/N=C/c1ccncc1)c1ccccc1OCc1ccc(Br)cc1	i	-0.9%	u	31.6µM*	25.7%	i
C=CCSc1nnc(-c2sc(-c3ccccc3)nc2C)n1C	i	9.9%	7.4%	15.8µM*	x	i
Cn1c(=O)c(Sc2ccccc2)c(O)c2ccccc21	i	-0.8%	-8.0%	12.6µM*	-5.6%	i
C=CCOc1c(Br)cc(CNc2ccc(NC(=O)CCC)cc2)cc1OCC	i	-10.4%	-2.1%	u	1.6%	u
O=[N+]([O-])c1ccc(CNc2cccc(Cl)c2)s1	i	-3.7%	2.6%	17.8µM*	u	i
O=C(Nc1ncccc1O)c1cccc(S(=O)(=O)N2CCCc3ccccc32)c1	i	-1.8%	u	21.0%	-33.4%	i
Cc1nnc(N2C(=O)c3cccc4c([N+](=O)[O-])ccc(c34)C2=O)s1	i	-12.5%	-10.8%	12.6µM*	-2.4%	i
CC(=O)c1ccccc1OCCn1nnc(-c2ccc(C)cc2)n1	i	-1.8%	20.5%	25.1µM*	12.2%	i
COc1ccc(-c2nnc(SCC(=O)Nc3ccc(F)cc3)s2)cc1	i	-11.1%	x	9.3%	x	i
Cc1ccc(C(=O)c2cc3c(cc2[N+](=O)[O-])OCCO3)cc1	i	11.2%	-6.2%	12.6µM*	-7.1%	i
O=C(N/N=C/C(Br)=C/c1ccccc1)C(O)c1ccccc1 (centres undefined)	i	2.4%	-13.6%	-7.5%[1.82 µM]	-0.3%	i
COCCNC(=O)c1ccc(CSc2nc3ccccc3s2)cc1	i	-9.6%	0.9%	u	-3.4%	i
COc1cccc(C(=O)Nc2c(C(=O)NC(C)(C)C)oc3ccccc23)c1	i	10.9%	x	17.8µM*	x	i
Cc1c(-c2nc(N)nc(Nc3ccccc3)n2)oc2ccccc12	i	3.8%	14.1µM*	u	u	i
Cn1c(SCCSc2nnc(-c3ccccc3)n2C)nnc1-c1ccccc1	x	x	-3.4%	x	x	x
CCc1ccc(-n2c(=O)c3ccccc3n(Cc3ccccc3C#N)c2=O)cc1	i	-0.1%	x	u	x	i
COc1cc(/C=N/NC(=S)NC2CC3C=CC2C3)cc(OC)c1OC (centres undefined)	i	-4.8%	5.2%	21.7%	-5.9%	u
Cc1ccc(CN2c3ccccc3-c3nc(SCC(=O)Nc4c(C)cc(C)cc4C)ncc3S2(=O)=O)cc1	i	7.9%	x	2.6%	x	i
Cc1cnc(C(=O)N(CCCn2ccnc2)C2C(=O)Nc3ccccc3N=C2c2ccccc2)cn1 (centres undefined)	i	x	x	9.8%	-1.6%	i
O=[N+]([O-])c1ccc(C=NN2CCOCC2)s1	i	x	x	11.2µM*	1.7%	i
